Molecules are shown by their SMILES. A number with no mark means an inactive call. Results filed as inconclusive are left out. The source made the active and inactive calls. Unless noted, calls come from the whole dose curve; as a rule, active = well fitted curve in the direction sought with a large enough effect in the repeat runs; inconclusive = weak or mixed curves; inactive = no such curve, though single readings can be large; an effect the other way counts as inactive or inconclusive.

Test [1] can be described thus: qHTS assay to test for compound auto fluorescence at 535 nm (green) in HEK293 cells (AID 720680).
The nature of test [2]: qHTS assay to test for compound auto fluorescence at 460 nm (blue) in HEK293 cell free culture (AID 720681). Put shortly: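 Test compounds were pinned into cell-free culture medium (DMEM with 10% FBS) and fluorescence was read directly at Ex/Em 405/460 nm. Signals were expressed as fluorescence equivalents of triamterene, with DMSO vehicle as control.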
A general note: qHTS replaces the single test concentration by a dilution series.

Test [3] is described as follows: qHTS assay to test for compound auto fluorescence at 535 nm (green) in HEK293 cell free culture (AID 720682). Put shortly:
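Cell-free medium (DMEM, 10% FBS) receives compound or DMSO by pintool. Plate read directly at Ex 485/Em 535 nm. Signal converted to fluorescein equivalency.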

The nature of test [4]: qHTS assay to test for compound auto fluorescence at 590 nm (red) in HEK293 cell free culture (AID 720683). Put shortly:
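Tox21 10K library compounds were pinned into cell-free DMEM with 10% FBS and fluorescence was read at excitation 540 nm. Activity is expressed as Rose Bengal sodium equivalency.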

The nature of test [5]: qHTS assay to test for compound auto fluorescence at 590 nm (red) in HepG2 cell free culture (AID 720684). The method, boiled down: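 Ex 540 / Em 590 nm read of compound in cell-free MEM (10% FBS). Rose Bengal sodium reference.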
Test [6] is described as follows: qHTS assay to test for compound auto fluorescence at 460 nm (blue) in HepG2 cell free culture (AID 720685). The method, boiled down: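 Cell-free plates of MEM plus 10% FBS received 23 nL compound or DMSO vehicle; blue-channel (405/460 nm) intensity scored against triamterene as reference fluorophore.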
Test [7] in a line: qHTS assay to test for compound auto fluorescence at 535 nm (green) in HepG2 cell free culture (AID 720686).
Test [8] is described as follows: qHTS assay to test for compound auto fluorescence at 460 nm (blue) in HepG2 cells (AID 720687). The method, boiled down:
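Cells (2,000/well in MEM with 10% FBS) attached overnight at 37 C, then were exposed to compound or DMSO for 1 hr at 37 C, 5% CO2. Fluorescence read at Ex/Em 405/460 nm, expressed as triamterene-equivalent signal.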

Test [9] has as its target Glucocorticoid receptor (Homo sapiens) (UniProt P04150). The test is described as follows: qHTS assay to identify small molecule agonists of the glucocorticoid receptor (GR) signaling pathway (AID 720691; active = well fitted activation curve with a large enough effect in the signal ratio in the repeat runs, not every such curve was filed as active; the % refers to the signal ratio). The method, boiled down: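 A HeLa cervical cancer line expressing GR and a glucocorticoid response element-driven beta-lactamase gene is treated with compounds for 18 h; LiveBLAzer B/G FRET substrate is then applied and fluorescence read.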

Test [10] shares this target. The test is described as follows: qHTS assay to identify small molecule antagonists of the glucocorticoid receptor (GR) signaling pathway (AID 720692; active = well fitted inhibition curve with a large enough effect in the signal ratio in the repeat runs, not every such curve was filed as active; the % refers to the signal ratio). Put shortly:
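GRE-bla HeLa line, dex-stimulated (5 nM final). Compound exposure 18 h, 37 C. Beta-lactamase FRET read after 2 h RT substrate.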

Test [11] can be described thus: qHTS assay to identify small molecule antagonists of the glucocorticoid receptor (GR) signaling pathway - cell viability counter screen (AID 720693). Note: nearly all actives have a fitted effect of over 55% in size.
Test [12] in a line: qHTS assay for identifying genotoxic compounds that show differential cytotoxicity against isogenic chicken DT40 cell lines with known DNA damage response pathways - wild type cell line (AID 743012). Note: nearly all actives have a fitted effect of over 60% in size. Note: potency is the fitted concentration of half-maximal effect. The method, boiled down: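 300 wt DT40 cells/well; cpd (DMSO) pintool-transferred after ~0.5 h at 37 C/5% CO2; 40 h incubation; CellTiter-Glo added, 30 min RT; luminescence read.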

Test [13] is described as follows: qHTS assay for identifying genotoxic compounds that show differential cytotoxicity against isogenic chicken DT40 cell lines with known DNA damage response pathways - Rev3 mutant cell line (AID 743014). Note: nearly all actives have a fitted effect of over 55% in size. Note: potency is the fitted concentration of half-maximal effect.
Test [14] is described as follows: qHTS assay for identifying genotoxic compounds that show differential cytotoxicity against isogenic chicken DT40 cell lines with known DNA damage response pathways - Rad54/Ku70 mutant cell line (AID 743015). Note: nearly all actives have a fitted effect of over 60% in size. Note: potency is the fitted concentration of half-maximal effect.
Test [15] is described as follows: qHTS assay to identify small molecule antagonists of the androgen receptor (AR) signaling pathway - cell viability counter screen (AID 743033; note: nearly all actives have a fitted effect of over 45% in size).
Test [16] has as its target Androgen receptor (Homo sapiens) (UniProt P10275). The test is described as follows: qHTS assay to identify small molecule antagonists of the androgen receptor (AR) signaling pathway (AID 743035; active = well fitted inhibition curve with a large enough effect in the signal ratio in the repeat runs, not every such curve was filed as active; the % refers to the signal ratio). Put shortly: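 In this cell-based reporter screen, compounds were tested in concentration series against R1881-activated HEK293 cells expressing beta-lactamase under UAS control; after 16 h at 37C, FRET substrate was added and fluorescence read 2 h later.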

Test [17] has the same target. The test is described as follows: qHTS assay to identify small molecule agonists of the androgen receptor (AR) signaling pathway (AID 743036; active = well fitted activation curve with a large enough effect in the signal ratio in the repeat runs, with a control signal flat, not every such curve was filed as active; the % refers to the signal ratio). Put shortly:
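AR-bla HEK293 cells, 2,000/well; 4 h preincubation 37C/5% CO2; compound (DMSO) 16 h at 37C; LiveBLAzer B/G FRET substrate 2 h RT; fluorescence intensity read-out.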

For test [18] the target is unchanged. Kind of test: qHTS assay to identify small molecule agonists of the androgen receptor (AR) signaling pathway using the MDA cell line (AID 743040; note: nearly all actives have a fitted effect of over 20% in size). Put shortly:
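Cell-based luciferase reporter: MDA-kb2, MMTV promoter (AR + GR response elements). 16 h compound exposure at 37C; ONE-Glo, 30 min RT, luminescence.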

Test [19] in a line: qHTS assay to identify small molecule antagonists of the androgen receptor (AR) signaling pathway using the MDA cell line - cell viability counter screen (AID 743041; note: nearly all actives have a fitted effect of over 45% in size). The method, boiled down:
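In this qHTS counter assay, fluorescence intensity after CellTiter-Fluor addition indicated viability of MDA-kb2 AR-luc cells given compounds and R1881 for 16 h at 37C.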

Test [20] has as its target Androgen receptor (Homo sapiens) (UniProt P10275). Kind of test: qHTS assay to identify small molecule antagonists of the androgen receptor (AR) signaling pathway using the MDA cell line (AID 743042; note: nearly all actives have a fitted effect of over 55% in size). The method, boiled down:
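MDA-kb2 cells (human breast carcinoma, stably carrying an MMTV-luciferase reporter responsive to AR and GR) were plated at 3,000 cells/well and preincubated 5 hr at 37C, then given compound plus R1881 agonist for 16 h. ONE-Glo luminescence was read.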
% is set by controls: 0 for no effect and ±100 for the full control effect.

Sequence of Androgen receptor (Homo sapiens) (P10275 whole entry, looked up): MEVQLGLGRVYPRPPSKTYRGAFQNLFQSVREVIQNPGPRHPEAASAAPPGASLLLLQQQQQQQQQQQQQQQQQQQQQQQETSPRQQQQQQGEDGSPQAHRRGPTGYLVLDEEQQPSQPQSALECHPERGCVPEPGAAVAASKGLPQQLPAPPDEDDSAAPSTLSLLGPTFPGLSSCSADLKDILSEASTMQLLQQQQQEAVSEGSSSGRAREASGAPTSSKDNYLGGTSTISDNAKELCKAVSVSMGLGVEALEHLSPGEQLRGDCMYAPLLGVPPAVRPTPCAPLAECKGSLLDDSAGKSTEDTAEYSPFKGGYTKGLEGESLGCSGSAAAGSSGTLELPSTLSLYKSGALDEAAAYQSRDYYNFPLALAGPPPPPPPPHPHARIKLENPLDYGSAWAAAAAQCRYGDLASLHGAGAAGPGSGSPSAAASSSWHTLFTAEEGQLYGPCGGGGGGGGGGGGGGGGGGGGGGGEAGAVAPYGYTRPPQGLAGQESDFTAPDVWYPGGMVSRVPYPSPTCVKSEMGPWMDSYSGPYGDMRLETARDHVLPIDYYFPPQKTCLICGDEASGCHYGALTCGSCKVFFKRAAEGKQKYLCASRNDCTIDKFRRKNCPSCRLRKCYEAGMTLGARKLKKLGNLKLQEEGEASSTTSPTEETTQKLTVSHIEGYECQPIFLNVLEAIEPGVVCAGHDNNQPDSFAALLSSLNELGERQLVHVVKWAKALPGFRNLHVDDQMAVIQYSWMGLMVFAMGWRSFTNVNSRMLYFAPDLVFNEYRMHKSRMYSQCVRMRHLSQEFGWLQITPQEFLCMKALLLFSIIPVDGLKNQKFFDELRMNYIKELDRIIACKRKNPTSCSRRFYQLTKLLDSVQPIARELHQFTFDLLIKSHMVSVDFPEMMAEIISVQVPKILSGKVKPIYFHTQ
Sequence of Glucocorticoid receptor (Homo sapiens) (P04150 whole entry, looked up): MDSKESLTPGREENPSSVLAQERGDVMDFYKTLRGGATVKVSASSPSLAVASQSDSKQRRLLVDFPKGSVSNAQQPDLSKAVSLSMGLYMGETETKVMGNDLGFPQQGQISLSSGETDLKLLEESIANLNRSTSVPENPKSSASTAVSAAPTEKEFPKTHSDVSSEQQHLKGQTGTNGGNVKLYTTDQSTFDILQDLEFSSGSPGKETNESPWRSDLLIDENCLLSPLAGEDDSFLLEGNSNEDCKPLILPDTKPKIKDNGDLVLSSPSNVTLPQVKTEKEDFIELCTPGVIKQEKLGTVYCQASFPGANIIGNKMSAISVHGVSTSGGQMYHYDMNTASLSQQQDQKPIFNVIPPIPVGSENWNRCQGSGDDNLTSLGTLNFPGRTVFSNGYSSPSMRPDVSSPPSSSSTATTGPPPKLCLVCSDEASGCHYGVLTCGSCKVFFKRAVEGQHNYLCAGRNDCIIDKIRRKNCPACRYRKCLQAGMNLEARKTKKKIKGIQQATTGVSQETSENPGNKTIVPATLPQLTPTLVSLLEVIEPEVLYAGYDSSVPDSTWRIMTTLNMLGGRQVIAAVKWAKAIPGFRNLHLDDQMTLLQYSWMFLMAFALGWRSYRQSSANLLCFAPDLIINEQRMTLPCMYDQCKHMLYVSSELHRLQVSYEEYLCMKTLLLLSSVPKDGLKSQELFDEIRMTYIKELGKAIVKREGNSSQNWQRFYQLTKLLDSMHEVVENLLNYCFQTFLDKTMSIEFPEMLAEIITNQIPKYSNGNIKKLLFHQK

Take `CCCCCCCC(=O)OCCCCCC`: the molecule was classed as inactive in [1], in test [3], in test [4], in [5], in test [7] and in test [17]. Also, the Potency entry in test [2], in test [6], in test [8], in test [9], in test [10] and in test [11] was “inactive” throughout. For the same molecule, the Potency entry in [12], in test [13], in test [14], in test [15], in test [16] and in test [18] was “inactive” throughout. Besides, the Potency entry in test [19] and in [20] was “inactive” in each case.

On to `C1=CCC2CC=CC2C1` (stereo not given), for which the call in test [1], in test [3], in [4], in [5], in test [7] and in test [17] was inactive. The Potency result in test [2], in [6], in test [8], in [9], in test [10] and in [11] was “inactive” in each case. In addition, the Potency entry in test [12], in [13], in test [14], in test [15], in [16] and in test [18] was “inactive” in each case. The Potency result in test [19] and in test [20] was “inactive” in each case.

`O=C1OC(=O)c2c(Br)c(Br)c(Br)c(Br)c21`: the outcome in test [1], in test [3], in [4], in [5] and in test [7] was inactive. For the same molecule, the Potency result in test [2], in test [6], in [8], in test [9], in [10] and in [11] was “inactive” throughout. Also, the Potency result in [12], in test [13], in [14], in test [15] and in test [19] was “inactive” each time.

For the molecule `Cc1cccc(C)c1NC(=O)c1cc(S(N)(=O)=O)c(Cl)cc1O`, the molecule was classed as inactive in [1], in test [3], in test [4], in test [5] and in test [7]. The Potency entry in test [2], in [6], in test [8], in [9], in test [10] and in test [11] was “inactive” each time. In addition, the Potency result in test [12], in test [13], in test [14] and in test [15] was “inactive” in each case.

Consider `COc1cc(C(C)=O)ccc1OCCCN1CCC(c2noc3cc(F)ccc23)CC1`, for which the result in test [1], in test [3], in [4], in test [5] and in test [7] was inactive. In addition, the Potency result in test [2], in test [6], in [8], in test [9], in [10] and in test [11] was “inactive” each time. Further, the Potency entry in test [19] was “inactive”. For the same molecule, the results for the Potency in test [12], in test [13] and in test [14] were 11.9 µM (active), 18.8 µM (active) and 16.8 µM (active), respectively.

For the molecule `CC(C)(C)NCC(O)COc1cccc2c1C[C@H](O)[C@H](O)C2` (stereo not given in full), the fluorescence, % of fluorescein in test [1] was 0.0671% [at 18.6 µM]. Moreover, the fluorescence, % of fluorescent control in test [2] is 0.0347% [at 18.6 µM]; in test [4] it was 0.19% [at 18.6 µM]; in test [6] it was 0.0077% [at 18.6 µM]; in test [8], 0.0012% [at 18.6 µM]. Further, in test [3], the activity change was 0.0167% [at 18.6 µM]. For the same molecule, in [5], the fluorescence, % of Rose Bengal was -0.334% [at 18.6 µM]. The fluorescence, % of fluorescein control in test [7] is -0.0012% [at 18.6 µM]. Besides, the Potency result in test [9], in test [10], in test [11], in [12], in test [13] and in test [14] was “inactive” throughout. Besides, the Potency result in test [15] and in test [19] was “inactive” in each case.

On to `CCCOC(=O)c1c(Cl)c(Cl)c(Cl)c(Cl)c1C(=O)OCCC`, for which the call in [1], in test [3], in test [4], in [5] and in [7] was inactive. The Potency entry in test [2], in test [6], in [8], in [9], in [10] and in test [11] was “inactive” throughout. Moreover, the Potency in [12] is 54.5 µM (active); in test [13], 61.1 µM (active).

Values taken from PubChem BioAssay (Tox21).
